According to PubChem BioAssay (NCI):
Compounds without any hit were thinned out: in the full panel of roughly 83,000, 20% have a hit.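 Cells were grown in 96-well plates and exposed to the test compound at a single concentration for 48 hours; results are reported as percent growth, with values below 10 considered active.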 Values without a mark were called inactive. Activity calls are given as the source filed them.

Tests used:
Test in all cases: NCI-60 one-dose screen, 48 h (100 = growth as untreated, 0 = no growth, -100 = all killed)
Details in all cases: 10 µM
K-562 leukemia = tested on: K-562 leukemia
MDA-MB-231 breast = tested on: MDA-MB-231 breast
RXF 393 renal = tested on: RXF 393 renal
SF-268 CNS = tested on: SF-268 CNS
SF-295 CNS = tested on: SF-295 CNS
SF-539 CNS = tested on: SF-539 CNS
UACC-257 melanoma = tested on: UACC-257 melanoma
M14 melanoma = tested on: M14 melanoma
HT29 colon = tested on: HT29 colon
SNB-75 CNS = tested on: SNB-75 CNS
SNB-19 CNS = tested on: SNB-19 CNS
U251 CNS = tested on: U251 CNS
PC-3 prostate = tested on: PC-3 prostate
SK-MEL-5 melanoma = tested on: SK-MEL-5 melanoma
UACC-62 melanoma = tested on: UACC-62 melanoma
LOX IMVI melanoma = tested on: LOX IMVI melanoma
SK-MEL-28 melanoma = tested on: SK-MEL-28 melanoma
SK-MEL-2 melanoma = tested on: SK-MEL-2 melanoma
HCT-15 colon = tested on: HCT-15 colon
MALME-3M melanoma = tested on: MALME-3M melanoma

| Structure (SMILES) | growth (K-562 leukemia) | growth (MDA-MB-231 breast) | growth (RXF 393 renal) | growth (SF-268 CNS) | growth (SF-295 CNS) | growth (SF-539 CNS) | growth (UACC-257 melanoma) | growth (M14 melanoma) | growth (HT29 colon) | growth (SNB-75 CNS) | growth (SNB-19 CNS) [%] | growth (U251 CNS) | growth (PC-3 prostate) | growth (SK-MEL-5 melanoma) | growth (UACC-62 melanoma) | growth (LOX IMVI melanoma) | growth (SK-MEL-28 melanoma) | growth (SK-MEL-2 melanoma) | growth (HCT-15 colon) | growth (MALME-3M melanoma) [%] |
| --- | --- | --- | --- | --- | --- | --- | --- | --- | --- | --- | --- | --- | --- | --- | --- | --- | --- | --- | --- | --- |
| Cn1c(C(N)=O)cc2c1-c1nc(Nc3ccccc3)ncc1CCC2 | 49.8% | 38.1% | 3.67% (active) | 47.8% | 60.6% | 35.5% | 74.3% | 45.5% | 70% | 35.6% | 58.4 | 26.9% | 59.5% | 72.1% | 37.1% | 40.5% | 68.7% | 46% |  |  |
| O=C1OCC2=C1C(c1cccc(Br)c1)c1cc3c(cc1N2CCO)CCC3 (centres undefined) | 19.4% | -13% (active) | 29.5% | 14.4% | -9.25% (active) | -1.5% (active) |  | 12.8% | -12.1% (active) | 37.5% | 28.8 | 5.68% (active) | 22.4% | -12.6% (active) | 20.2% | 15.5% | 62% |  | 8.3% (active) |  |
| CCOC(=O)CNC(=O)CCCCSc1ncnc2nc[nH]c12 | 85.7% | 108% |  | 113% | 127% | 91.2% | 81.2% | 100% | 103% | 95.3% | 109 | 106% | 91% | 93.4% | 94.9% | 102% | 110% | 97.6% | 101% |  |
| CCc1ccc2c(c1)N(CCO)C1=C(C(=O)OC1)C2c1ccccc1 (centres undefined) | 49.1% | 103% | 94.3% | 106% | 86% | 103% |  | 78.9% | 86.3% | 88% | 104 | 45.4% | 93.5% | 87.3% | 70.6% | 94.5% | 90.9% |  | 71.6% |  |
| COc1ccc(NC(=O)CSc2nc3ccccc3c(=O)n2CCc2ccccc2)cc1 |  | 61.5% |  | 53.7% | 91.5% | 79.5% | 87.9% | 75.3% |  | 28.7% | 59.4 | 71.4% | 106% | 86.6% | 89.8% | 92.9% | 91.6% | 121% | 92.1% | 60.3 |
| Oc1[nH]c2ccc(Cl)cc2c1/C=c1/ccc2c(c1)N=C(c1cc(F)cc(F)c1)N=2 | 14.8% | 79.3% | 61.6% |  | 46.7% | 83.3% | 70.5% | 68.5% | 22.7% | 11% |  | 73.9% | 62.6% | 35.5% |  | 47.2% | 65.4% | 54.8% | 46.1% |  |
| O=C1OCC2=C1C(c1ccc(Cl)c(Cl)c1)c1cc3c(cc1N2CCO)OCCO3 (centres undefined) | 17.8% | 26.6% | 8.18% (active) | 43.1% | -12.8% (active) | 2.76% (active) | 59.9% | 12.4% | 2.95% (active) | 30.3% | 33.1 | 18.2% | 19.1% | 29.9% | 22.5% | 44.3% | 53% |  |  |  |
| COc1ccc2c(c1)N(CCO)C1=C(C(=O)OC1)C2c1cc(OC)c(OC)c(OC)c1 (centres undefined) | 15% | -24.4% (active) | 55.5% | 23.9% | -20.6% (active) | -6.38% (active) | 47.4% | 11.2% |  | 38.3% |  | 9.9% (active) | 21.9% | -24.7% (active) | 8.69% (active) | 25.1% | 65.6% |  | 5.29% (active) |  |
| COc1cc(C)ccc1C(=O)c1ccc(C)cc1OC | 10% | 41.2% | -10.5% (active) | 43.5% | -39.1% (active) | 3.62% (active) | 60.3% | 12.4% | 2.74% (active) | 8.51% (active) |  | 18.3% | 17.6% | 25.9% | 42.3% | 31.5% | 58.5% | 17.2% | 36.3% |  |
| CCCCCCCCCCCCCC[n+]1ccc(C(N)=O)cc1 | 9.07% (active) | -35.3% (active) | -52.4% (active) | -12.5% (active) | -27.8% (active) | -3.7% (active) | 9.72% (active) | -45.1% (active) | -28.2% (active) | -24.8% (active) |  | -100% (active) | -23.3% (active) | -82.8% (active) | 0.667% (active) | -48.9% (active) | 43.3% | -32.4% (active) | 62.6% |  |
| CN1CCCNc2c(c(=O)c2=O)NCCCN(C)CCCNc2c(c(=O)c2=O)NCCCN(C)CCCNc2c(c(=O)c2=O)NCCCN(C)CCCNc2c(c(=O)c2=O)NCCCN(C)CCCNc2c(c(=O)c2=O)NCCCN(C)CCCNc2c(c(=O)c2=O)NCCCN(C)CCCNc2c(c(=O)c2=O)NCCC1 |  | 46.5% |  | -16.5% (active) | 65.9% | 6.63% (active) | 21.2% | 61.1% | 59.3% | 84.3% | 40.5 | 15.2% | 77.5% | 39.6% | 43.7% | 58.1% | 22.6% | 76.6% | 62.4% |  |
| COc1ccc(/C=C/C(=O)Nc2ccc(-c3nc4ccc(F)cc4s3)cc2)cc1 | 79.6% | 97% | 101% | 112% | 95.5% | 111% | 94.9% | 102% | 101% | 102% | 99 | 95.4% | 94.6% | 86.8% | 99.8% | 94.7% | 109% | 117% |  |  |
| CC[C@H]1CCC/C=C/[C@@H]2C[C@H](O)C[C@H]2[C@H](O)/C=C/C(=O)O1 | 10.3% | -88.4% (active) | -29.2% (active) | 8% (active) | -1.83% (active) | 30.9% | -13.6% (active) | 2.47% (active) | -56.8% (active) | 27.5% |  | 15.7% | 13.6% | -99.6% (active) | -0.469% (active) | -93.5% (active) | -0.327% (active) | -48.1% (active) | 8.78% (active) |  |
| Clc1ccc(/C=C2\CCCC3=C2N=C2SC=NN2C3c2ccc(Cl)cc2)cc1 (centres undefined) | 102% | 104% | 105% | 99.2% | 105% | 106% | 97.1% | 94.9% | 60.7% | 93.2% | 96.5 | 84.6% | 96.3% | 101% | 80.2% | 55.1% | 98.4% | 113% |  |  |
| CCCCCC(=O)c1ccc(OCCCN2CCN(C(=O)OCC)CC2)cc1 | 66.4% | 99.5% | 102% | 108% | 81.8% | 104% | 95.6% | 103% | 102% | 102% |  | 98.2% | 78.7% | 63.7% | 87% | 81.7% | 98.3% | 85.5% | 85.1% |  |
| O=C(Nc1ccncc1)C(=O)c1cn(S(=O)(=O)c2cccc(Cl)c2)c2ccccc12 | 19.8% | 87.4% | 89.2% | 80.9% | 55.8% | 67.3% | 78.1% | 47% | 29% | 85.3% |  | 61.2% | 72.4% | 51.7% | 61.2% | 44.6% | 86.5% | 57.7% | 49.2% |  |
